Laboratory results from PubChem BioAssay AID488835 (Broad Institute, 2010).
Among all 1,400 compounds or so, about 140 (10%) were called active.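 Rule for the calls: active = Half-maximal inhibitory dose from the fit at or below ten times the top valid tested dose; inconclusive = Invalid fit, or flat curve showing 30 to 70% inhibition; inactive = the rest.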 A selection follows. Results with a measured potency or affinity are listed apart.

Biological target: Lysine-specific demethylase 4C (Homo sapiens) (UniProt Q9H3R0)
Assay: GASC-1 (JMJD2C) histone demethylase inhibitors, dose response, biochemical, DELFIA europium, cherry-picked samples (AID 488835);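 note: signal is the H3K9me2 demethylation product detected by a dimethyl-specific antibody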
Settings: GST-JMJD2C(1-420), H3K9me3 demethylation; series mostly up to 6 µM; activity change, negative = inhibition: at the top concentration

Sequence of Lysine-specific demethylase 4C (Homo sapiens) (Q9H3R0 1-420 limits assumed): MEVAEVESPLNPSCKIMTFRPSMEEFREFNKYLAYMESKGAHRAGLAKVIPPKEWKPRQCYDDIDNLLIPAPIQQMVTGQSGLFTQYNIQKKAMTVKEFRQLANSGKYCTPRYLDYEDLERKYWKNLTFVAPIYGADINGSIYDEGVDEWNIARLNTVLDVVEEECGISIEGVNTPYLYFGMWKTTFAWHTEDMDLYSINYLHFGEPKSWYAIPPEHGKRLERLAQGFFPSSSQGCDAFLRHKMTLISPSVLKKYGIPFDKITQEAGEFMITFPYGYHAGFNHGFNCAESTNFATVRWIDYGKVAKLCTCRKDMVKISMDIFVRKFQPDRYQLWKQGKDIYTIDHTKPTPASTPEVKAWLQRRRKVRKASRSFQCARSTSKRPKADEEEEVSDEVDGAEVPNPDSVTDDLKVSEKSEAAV

Activity change, negative = inhibition, inactive:
COc1ccc(/C=N/N=C2\CC3CCC2(C)C3(C)C)cc1O (centres undefined) 2.55%
Cc1cc(C)c(NC(=O)CS(=O)CC(=O)Nc2ccc(F)cc2F)c(C)c1 (centres undefined) 0.49% [at 1.6 µM]
Cc1cccc2c1-c1sc(C(=O)Nc3cccc([N+](=O)[O-])c3C)cc1CO2 13.5%
Fc1cccc(F)c1/C=N/N1CCOCC1 -5.24%
COc1cccc(CSc2nnc(C(F)(F)F)n2Cc2ccc(F)cc2)c1 -2.62%
O=C1CCCC2=C1C(c1ccc(OS(=O)(=O)c3ccc(Cl)cc3)cc1)C1=C(CCCC1=O)O2 1.91%
O=C1c2ccc([N+](=O)[O-])cc2C(=O)N1Cc1cccnc1 7.52%
COc1ccc(CCNC(=O)c2ccc(N3CCCCS3(=O)=O)cc2)cc1OC 4.22%
O=C(NCCCN1CCCC1=O)c1cc(-c2cccnc2)nc2ccc(Cl)cc12 1.3%
CCCC(=O)NC(c1cccs1)c1cc(Cl)c2cccnc2c1O (centres undefined) -4.81%
COc1ccc(CN2CCNC(=O)C2CC(=O)NCc2csc(C(C)C)n2)c(OC)c1 (centres undefined) -5.09%
Cc1ccc(C2=[N+]([O-])C(C)(C)CC2)cc1 6.51%
O=C(/C=C/c1cccs1)NC1CCS(=O)(=O)C1 (centres undefined) -6.7%
CCOC(=O)c1c(NC(=O)C2CCCO2)sc2c1CCC2 (centres undefined) 0.617% [at 1.6 µM]
CC(C)(C)NC(=O)C1CCN(C(=O)c2ccc(Br)cc2)CC1 3.64%
CC1=C(C#N)C(Nc2ccc(C)cn2)(C(F)(F)F)C(=O)N1 (centres undefined) 2.37%
Cc1csc(SCC(=O)Nc2ccccc2C)n1 2.73%
Cc1ccccc1C(=O)Nc1ccccc1C(=O)NC1CC1 5.56%
N/C(=N\NC(=O)c1ccc(Cl)cc1)c1cnccn1 -1.36%
CCCc1c(NC(=O)Nc2ccc(F)cc2)cnn1-c1ccccc1 7.81%
CC1CCN(c2ccc3c(c2)S(=O)(=O)c2cccc(C(=O)NC4CC4)c2C3=O)CC1 7.81%
CCOC(=O)CCC(=O)NCc1ccc2c(c1)cc(C)n2C 7.23%
CCN(c1ccc(NC(=O)CCNC(=O)c2ccco2)cc1)C(C)C 7.29%
Cc1c(C2Nc3ccccc3NC3=C2C(=O)CC(C)(C)C3)cnn1C (centres undefined) -10.9%
CCOc1cccc(SCc2noc(C(=O)NC(C)C)c2C(=O)O)c1 2.92%
Cc1sc2ncnc(NCCCO)c2c1C 5.97%
Cc1sc2c(c1C)C(=O)/C(=C\Nc1ccccn1)S(=O)(=O)N2C 8.06%
CCN(C[C@H]1N[C@@](CC)(C(=O)OC)[C@H]2C(=O)N(C)C(=O)[C@@H]12)S(=O)(=O)c1ccc(C(F)(F)F)cc1 5.54%
CCN(C[C@H]1N[C@@](Cc2ccccc2)(C(=O)OC)[C@H]2C(=O)N(Cc3ccccc3)C(=O)[C@@H]12)S(=O)(=O)c1ccccc1 1.11%
Cc1ccc(-n2c3nc(=O)[nH]c(=O)c-3cc3c(C)nn(-c4ccccc4)c32)c(C)c1 2.71%
O=C1CC2C(=O)NCCN2C(=NC(=O)c2ccccc2)N1 (centres undefined) 2.42% [at 1.6 µM]
CCSc1nnc(-c2cccc(S(=O)(=O)N(CC)CC)c2)n1Cc1ccccc1 4.36%
Cc1ccc(-c2csc3nc(C)n(-n4c(C)ccc4C)c(=O)c23)o1 -2.47%
CN(C)CCOc1ccc(-c2c(-c3ccccc3)sc3ccccc23)cc1 1.19% [at 1.6 µM]
COc1ccc(OC)c(Nc2nc(-c3cccs3)cs2)c1 -4.95%
Fc1ccc(-c2csc(Nc3ccccn3)n2)cc1 -16.8%
COc1ccc(-c2n[nH]c(=S)n2C2CCCCC2)cc1 5.73%
NC(=O)C1CCN(c2nc(-c3ccc4c(c3)OCCO4)cs2)CC1 -1.63%
Cc1nc(-c2ccc(C(=O)N3CCCC3)cc2)cs1 -1.97%
OCC1=C[C@@H](O)[C@@H]2C=CO[C@@H](O[C@@H]3O[C@H](CO)[C@@H](O)[C@H](O)[C@H]3O)[C@H]12 -3.31%
COc1ccc2[nH]c(=O)c(CN(CCCN(C)C)C(=O)Nc3ccc(F)cc3)cc2c1 9.27%
N#Cc1ccc(OCC(=O)Nc2ccccc2NS(=O)(=O)c2cccs2)cc1 1.65%
CC(=O)C[C@@H](O)CC(=O)[C@H]1OC(=O)[C@H](C)C/C=C\Cc2ccccc21 7.11%
Cc1cccc(C)c1NC1=NC(=S)N(c2ccc(C(=O)O)cc2)C12CCCCC2 1.15%
O=C(COc1ccc(Cl)cc1)NCCCn1ccnc1 3.44%
O=C(OCCCOC(=O)c1ccc(Br)o1)c1ccc(Br)o1 6.94%
CN(C)S(=O)(=O)c1ccc(N2CCCC2)c(C(=O)Nc2nc3ccc(F)cc3s2)c1 0.98%
COc1ccc2cc(Br)ccc2c1CC(=O)NCCCN1CCOCC1 7.11%
CSCCC(NS(=O)(=O)c1ccc2ccccc2c1)C(=O)O (centres undefined) 2.69%
Cn1c(=O)[nH]c(=O)c2[nH]c(NCCCN3CCOCC3)nc21 -6.83%
CCOC(=O)N1CCN(c2ccc(F)cc2[N+](=O)[O-])CC1 2.68%
NC(=O)CC(NC(=S)NCc1ccccc1)C(=O)O (centres undefined) 2.62%
O=C(c1ccc2c(c1)OCO2)N1CCCN(C(=O)c2ccc3c(c2)OCO3)CC1 -1.3%
COc1ccc(CC(=O)Nc2ccc(/C(C)=N/NC(=O)c3cccc([N+](=O)[O-])c3)cc2)cc1 -4.82%
O=C(NCC(=O)N1CCCCC1)c1sc2ccccc2c1Cl 0.7%
c1cc2c(cc1C1CCCCC1)c1c3n2CCCNC3CCC1 (centres undefined) -0.182%
COC(=O)c1cc(S(=O)(=O)NCCCN2CCCC2=O)cn1C 2.12%
O=[N+]([O-])c1ccc(N2CCN(S(=O)(=O)c3ccc(Cl)cc3)CC2)cc1NCc1cccnc1 -4.65%
C=CCNC(=O)c1ccc(S(=O)(=O)CC)c(Cl)c1Cl 2.45%
COC(=O)C1CCN(C(=O)COC(=O)COc2ccc(C#N)cc2)CC1 2.04%
COc1cccc(NC(=S)/C(=C(\[O-])c2ccc(C)c([N+](=O)[O-])c2)[n+]2ccccc2)c1 -5.3%
Cn1nnnc1SCC(=O)NCC(=O)c1ccccc1 6.65%
O=C(CSc1nnc(CNC(=O)c2cccs2)o1)c1ccccc1 3.92%
NCc1nc(-c2ccc(Cl)cc2)no1 7.79%
CCS(=O)(=O)Nc1ccc(C2=NN(C(=O)c3ccco3)C(c3ccc(C)cc3)C2)cc1 (centres undefined) -8.78%
CC(CN1CCCC1)OC(=O)COc1ccccc1 (centres undefined) 0.741%
COc1ccc(C(=O)NC2CC3CCCC(C2)N3Cc2ccccc2)cc1 (centres undefined) 5.72%
CCN(CC)S(=O)(=O)c1ccc(N2CCOCC2)c(NC(=O)c2ccc3c(c2)OCCO3)c1 4.55%
O=C(NC1CCN(S(=O)(=O)c2ccc(F)cc2)CC1)c1ccc(F)cc1 0.599%
